Assay results published in PubChem BioAssay (NCI).
Compounds without any hit were thinned out: in the full panel of roughly 83,000, 20% have a hit.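 A percent growth of 40 corresponds to 60% growth inhibition; 0 means no net growth; -100 means all cells died. Active threshold: below 10.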 Unmarked numbers belong to inactive results. Calls of active or inactive are those of the source.

What was measured:
Experiment in all cases: NCI-60 one-dose screen, 48 h (100 = growth as untreated, 0 = no growth, -100 = all killed)
Details in all cases: 10 µM unless noted
[1] = tested on: DU-145 prostate
[2] = tested on: K-562 leukemia
[3] = tested on: MALME-3M melanoma
[4] = tested on: MDA-MB-231 breast
[5] = tested on: RXF 393 renal
[6] = tested on: SF-268 CNS
[7] = tested on: SF-295 CNS
[8] = tested on: SF-539 CNS
[9] = tested on: UACC-257 melanoma
[10] = tested on: M14 melanoma
[11] = tested on: HCT-15 colon
[12] = tested on: HT29 colon
[13] = tested on: SNB-75 CNS
[14] = tested on: SNB-19 CNS
[15] = tested on: U251 CNS
[16] = tested on: PC-3 prostate
[17] = tested on: SK-MEL-5 melanoma
[18] = tested on: UACC-62 melanoma
[19] = tested on: LOX IMVI melanoma
[20] = tested on: SK-MEL-28 melanoma

SMILES | growth [1] | growth [2] | growth [3] | growth [4] | growth [5] | growth [6] | growth [7] | growth [8] | growth [9] [%] | growth [10] | growth [11] | growth [12] [%] | growth [13] | growth [14] | growth [15] | growth [16] | growth [17] | growth [18] | growth [19] | growth [20]
NC(=N\N=C/c1cccc([N+](=O)[O-])c1)/C(N)=N\N=C/c1cccc([N+](=O)[O-])c1 | 58.1% | 36.1% | 81.4% | 93.4% | 72.9% | 65.9% | 92.9% | 89.1% | 85.6 | 92.8% | 51.9% | 99.3 | 35.1% | 105% | 76.6% | 72.2% | 58.2% | 65% | 82% | 77.9%
CCOc1ccccc1-c1cc(-c2cccs2)c(C#N)c(=O)[nH]1 | 111% | 48.6% | 84.9% | 89% | 79.6% | 92.5% | 93.6% | 87.3% | 101 | 85.1% | 56.8% | 120 | 45.8% | 86.1% | 88.6% | 84.5% | 85.8% | 63.7% | 86.6% | 94.6%
COCN1CCC2N(COC)CCC3N(COC)CCC1N23 (stereo not given) | 111% | 111% | 134% | 94.1% | 112% | 104% | 113% | 101% | 98.8 | 98% | 104% | 105 | 90.8% | 93.6% | 102% | 102% | 109% | 94.3% | 101% | 106%
C[C@H]1[C@H]2[C@H]3CC[C@@H]4[C@@]5(C)C/C(=C/c6cccnc6)C(=O)C(C)(C)[C@@H]5CC[C@@]4(C)[C@]3(C)CC[C@]23CO[C@]1(C)[C@@H](C(=O)/C=C\c1cccnc1)C3 | -28.8% (active) | 6.51% (active) | -33.5% (active) | -30.7% (active) | -91.8% (active) | 7.1% (active) | 6.07% (active) | -32.4% (active) | 13.2 | -20.1% (active) | -15.3% (active) | 26.4 | 32.7% | 2.48% (active) | -68% (active) | -3.56% (active) | -82.2% (active) | -25.6% (active) | -85.2% (active) | -17.8% (active)
CN1C(=O)N(C)C2C1NN=c1s/c(=C\c3ccccc3)c(=O)n12 (stereo not given) | 55% | 20.3% | 51.3% | 68.9% | 54.7% | 57.8% | 34% | 45.1% | 54 | 31% | 27.1% | 77.8 | 11.5% | 45.4% | 42.1% | 28.2% | 41% | 42.2% | 44.6% | 63.2%
N=c1sc(Cc2ccc(Cl)cc2)cn1CC(=O)c1ccc(F)cc1 | 78.3% | 25.6% | 87.4% | 79.7% | 82.3% | 81.8% | 64.7% | 85.5% | 77.5 | 43.1% | 50.4% | 70.6 | 90.3% | 88% | 79.4% | 75.5% | 62.7% | 9.38% (active) | 33.2% | 87.6%
O=C(COc1ccc(/C=C2\Oc3ccccc3C2=O)cc1)Nc1nc2ccccc2s1 | -74.8% (active) | 27.9% | 24.5% | 44.8% | 14.2% | 13.4% | 628% | -88.3% (active) | 110 | 95.4% | 98.2% | 93.2 | -16.2% (active) | 92.4% | 4.73% (active) | 13.7% | 95.6% | 82.4% | -71.7% (active) | 137%
Cc1cc(NCc2cc(Nc3ccnc4cc(Cl)ccc34)ccc2F)nc(Cl)n1 | 60% | 19.8% | 76.8% | 43.5% | 62.9% | 72.2% | 34.2% | 73.3% | 35.7 | 38.7% | 27% | 28.1 | 71.5% | 58.3% | 44.8% | 34.9% | 3.73% (active) | 45.2% | 34.9% | 72.1%
